Molecules are shown by their SMILES. Inconclusive results are not listed. Calls of active or inactive are those of the source. How the source made its calls: active means hit-call score of the fitted dose curve at least 0.9, where 1 is the maximum; inconclusive means response in the unintended direction; inactive means score below 0.9.

This assay is described as follows: ACEA_ER_AUC_viability: ACEA Biosciences xCELLigence Real-Time Cell Analysis on Estrogen Receptor Agonism for Viability (AID 2283782).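 Further: hit means loss of impedance signal meaning reduced cell growth or viability.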 The gist of the method:
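Continuous-exposure impedance cell analysis uses T-47D cells in charcoal-stripped serum, eight 1:4 dilutions topping at 100 uM final, biological duplicate. Area under the growth curve at 80 h is fitted against DMSO baseline.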
With `Cc1cccc(C(C)(C)C)c1O`, the call was inactive.
As a reminder, the AC50 is the concentration at which the activity in the assay is half-maximal. For `Oc1ccc(/C=C/c2cc(O)cc(O)c2)cc1`, the half-maximal activity concentration (AC50) is 20.6 µM (active).
Take `CCCCOC(=O)C(C)CC` (configuration not stated): the result was inactive.
Take `Cc1c[nH]c(=O)[nH]c1=O`: the concentration at half-maximal activity (AC50) was 68.6 µM (active).
With `CC(C)C(=O)OCCc1ccccc1`, the call was inactive.
Turning to `CC(C)c1cccc(C(C)C)c1N`, the result was inactive.
For `C=CC(C)(CCC=C(C)C)OC(=O)C=Cc1ccccc1` (configuration not stated), the AC50 was 83.6 µM (active).
Consider `Oc1c(Cl)cc(Cl)c(Cl)c1Cl`, for which the AC50 is 90.9 µM (active).
Turning to `O=C(O)CCCC(=O)O`, the result was inactive.
On the same count and under the same terms, the value for `O=C1CCCCC1C1CCCCC1` (configuration not stated) was “inactive”; that for `Cc1ccc2c(c1)CCCN2` was “inactive”.
Turning to `C=CCNCC=C`, the AC50 is 50.5 µM (active).
In the case of `O=C(Cl)c1c(Cl)c(Cl)c(C(=O)Cl)c(Cl)c1Cl`, the molecule was classed as inactive.
As for `CCC1(C)C(=O)N(Cl)C(=O)N1Cl` (configuration not stated), the AC50 is 81.4 µM (active).
On to `CCOC(=O)[C@H](O)[C@@H](O)C(=O)OCC`, for which the AC50 was 50 µM (active).
`COc1nccnc1CC(C)C`: the molecule was classed as inactive.
Regarding `CC(=O)/C=C/C1C(C)=CCCC1(C)C` (configuration not stated), the molecule was classed as inactive.
On the same count and under the same terms, in the case of `CC(C)CCOCc1ccccc1` it was “inactive”; in that of `Cn1ccnc1`, “inactive”; in that of `CCC(C)C(=O)OC` (configuration not stated), “inactive”.
`COC(OC)(C(=O)c1ccccc1)c1ccccc1`: the AC50 is 64 µM (active).
In the case of `CCCCC1CCC(=O)O1` (configuration not stated), the AC50 is 60.6 µM (active).
On to `C=C(C)OC(C)=O`, for which the molecule was called inactive.
As to `CCc1cccc(CC)c1`, the outcome was inactive.
In the case of `CC1(C)CC(O)CC(C)(C)N1[O]`, the molecule was called inactive.
As for `C/C=C/C=C/CCCCCCCO`, the AC50 was 79.4 µM (active).
`CCCCCCCCCCCC(C)=O`: the AC50 was 66.7 µM (active).
In the case of `CC1CCC(C(C)(C)S)C(=O)C1` (configuration not stated), the molecule was classed as inactive.
For `CC(=O)CC(=O)Nc1ccccc1C`, the molecule was classed as inactive.
Take `CCOC(=O)CC(=O)c1ccccc1`: the AC50 is 50 µM (active).
For `CCCCCCCCCCCCC`, the molecule was called inactive.
As for `Cc1c(Cl)cccc1Cl`, the call was inactive.
As for `C=CC(=O)OCCCCCCOC(=O)C=C`, the AC50 was 85.3 µM (active).
For `CCC(=O)C1CC(C(C)C)CC=C1C` (configuration not stated), the molecule was called inactive.
Still for that read-out and setting: the value for `CCCCCCCC(=O)OCC` was “inactive”.
For `CC(C)=NNC(N)=S`, the AC50 was 82.4 µM (active).
On to `C=CC(=O)NCOCCCC`, for which the result was inactive.
